The text below walks through data of PubChem BioAssay AID1851 (National Center for Advancing Translational Sciences (NCATS), 2009).

Among all 16,000 compounds or so, about 5,700 (36%) were called active. Roughly 24% stayed inconclusive and do not appear here. Calls come from the whole dose curve; as a rule, active = well fitted curve in the direction sought with a large enough effect; inconclusive = small, poorly fitted or top-dose-only effect, or effect the other way; inactive = no such curve, though single readings can be large or run the other way. The list shows a part of the results. Square brackets hold non-standard residues; d marks the D form. Peptide text beside a SMILES is read from it.
% is set by controls: 0 for no effect and ±100 for the full control effect.

The target in the assay is Cytochrome P450 1A2 (Homo sapiens) (UniProt P05177). The assay can be described thus: Cytochrome panel assay with activity outcomes. The note with it: recombinant CYP, pro-luciferin dealkylation, luminescence, p450-cyp1a2; series mostly up to 57.1 µM; activity, negative = inhibition: at the top concentration.
Cytochrome P450 1A2 (Homo sapiens), sequence (P05177 whole entry, looked up): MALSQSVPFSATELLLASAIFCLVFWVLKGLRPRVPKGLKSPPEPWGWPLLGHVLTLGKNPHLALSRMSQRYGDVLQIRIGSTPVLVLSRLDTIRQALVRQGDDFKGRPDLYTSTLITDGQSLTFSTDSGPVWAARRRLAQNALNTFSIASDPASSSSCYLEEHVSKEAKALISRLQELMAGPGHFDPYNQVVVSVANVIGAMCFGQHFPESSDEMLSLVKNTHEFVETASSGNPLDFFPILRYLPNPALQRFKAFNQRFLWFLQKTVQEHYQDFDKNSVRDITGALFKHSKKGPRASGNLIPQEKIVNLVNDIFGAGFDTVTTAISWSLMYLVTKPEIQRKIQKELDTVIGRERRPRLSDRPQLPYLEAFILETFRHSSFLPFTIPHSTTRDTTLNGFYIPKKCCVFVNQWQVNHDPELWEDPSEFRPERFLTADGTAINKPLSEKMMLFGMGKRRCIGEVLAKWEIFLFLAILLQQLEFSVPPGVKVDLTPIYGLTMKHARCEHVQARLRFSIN
A word on the AC50: it is the concentration giving half of the maximal activity seen. For the compound `NC1=NC(=O)/C(=C/c2cccs2)S1`, the AC50 was 1.41 µM (active). As for `COc1cc([C@H](O)CO)ccc1O`, the “activity, negative = inhibition” value was -7.89% (inactive). Take `CC(=O)c1ccc(S(=O)(=O)NC(=O)NC2CCCCC2)cc1`: the activity, negative = inhibition is -6.56% [at 25.6 µM] (inactive). Regarding `Cc1ccc(N2C(=O)c3n[nH]c(C)c3C2c2ccccn2)cc1` (stereo not drawn), the “activity, negative = inhibition” value was -2.91% (inactive). Take `COC(=O)[C@@]1(Cc2ccccc2)[C@H]2c3cc(C(=O)N4CCCC4)n(Cc4ccccn4)c3C[C@H]2CN1C(=O)c1ccccc1`: the “activity, negative = inhibition” value is -15.4% (inactive).

With `CCOC(=O)C1CCCN(C(=O)c2sc3nc(-c4ccc(OC)cc4)cn3c2C)C1` (stereo not drawn), the AC50 is 20 µM (active). Same read-out and setting: the figure for `CCOc1cc(/C=C2\N=C(C)OC2=O)cc(Br)c1OCC(=O)OC` is 17.8 µM (active); for `COc1ccc2[nH]cc(CCNc3cc(-c4ccccc4C(F)(F)F)ncn3)c2c1` it is 10 µM (active). With `N[C@H](CO)C(=O)NCC(=O)O` (H-[dS]-Gly-OH), the activity, negative = inhibition is 3.56% [at 2.29 µM] (inactive).

In the case of `c1ccc2c(c1)ncn2-c1ccc(-c2ccnc(-c3ccncc3)n2)cc1`, the AC50 was 0.316 µM (active).

Take `CNc1cc(-c2ccccc2C(F)(F)F)ncn1`: the AC50 is 15.8 µM (active).

`COC(=O)[C@@]1(Cc2ccc(F)cc2)[C@@H]2C(=CC(=O)[C@H]2CC(=O)C(=O)N2CCCC2)CN1C(=O)c1ccccc1`: the “activity, negative = inhibition” value was -6.64% (inactive). On the same count and under the same terms, to `COc1ccc(NC(=O)N2CCCC3(CCN(C(=O)c4c(C)noc4C)CC3)C2)cc1` belongs 12.3% (inactive).

As to `CCN(CCO)C[C@H]1CCC[C@H]2CCCC[C@@H]21`, the AC50 was 5.01 µM (active).

As for `O=C(NNC(=O)c1ccncc1)c1ccncc1`, the activity, negative = inhibition is -7.18% [at 11.4 µM] (inactive). `CCC(=O)NC(Nc1sc2c(c1C(=O)OC)CCCC2)(C(F)(F)F)C(F)(F)F`: the “activity, negative = inhibition” value was -5.11% (inactive). The same measure, in the same setting: the figure for `O=c1ncn(-c2ccccc2F)c2ncccc12` is -9.76% (inactive).

Take `COC(=O)C/C=C\[C@@H](C)[C@@H](/C=N\OC[C@@H](O)[C@H]1O[C@H]2OC(C)(C)O[C@H]2[C@@H]1O)NS(=O)(=O)c1ccc(C)cc1`: the activity, negative = inhibition was 0.282% [at 11.4 µM] (inactive).

In the case of `O=S(=O)(O)[C@@H](c1ccccc1)[C@@H](O)c1ccccc1`, the activity, negative = inhibition was -13.9% [at 2.29 µM] (inactive).

Take `CO[C@H]1COC(=O)C/C=C\[C@@H](C)COC(=O)[C@@H](OCc2ccccc2)/C=C\[C@@H]1C`: the activity, negative = inhibition was -1.45% [at 11.4 µM] (inactive).

As for `O=C1CCCC=C1[C@H](O)c1ccc([N+](=O)[O-])cc1`, the “activity, negative = inhibition” value is -7.01% [at 11.4 µM] (inactive). As to `Cc1sc2ncn(CC(=O)NCCCC(=O)N3CCN(c4ncccn4)CC3)c(=O)c2c1C`, the “activity, negative = inhibition” value is -23.7% (inactive). On to `CCc1nc(SCC(=O)NNC(=O)C2CCCCC2)c2ccccc2n1`, for which the “activity, negative = inhibition” value was 1.59% (inactive). For `CCCC(=O)n1nc(-c2cccnc2)nc1N`, the AC50 is 5.01 µM (active). Consider `Cn1c(C(=O)Nc2ccccc2)cc2sccc21`, for which the AC50 is 8.91 µM (active).

Turning to `Cn1c(=O)c2c(nc(NCCNc3nc4c(c(=O)n(C)c(=O)n4C)n3C)n2C)n(C)c1=O`, the activity, negative = inhibition is -0.53% [at 11.4 µM] (inactive). On the same count and under the same terms, to `COC(=O)C/C=C\[C@@H](C)[C@@H](/C=N\OC[C@@H](O)COCc1ccco1)NS(=O)(=O)c1ccc(C)cc1` belongs 3.98% [at 11.4 µM] (inactive). On the same count and under the same terms, to `O=C1CCC[C@@H](C(C(=O)OCc2ccccc2)C(=O)OCc2ccccc2)C1` belongs -9.68% [at 11.4 µM] (inactive). In the case of `C=CCc1ccccc1OC[C@H](O)CNC(C)C`, the half-maximal activity concentration (AC50) is 3.16 µM (active).

With `CCc1noc(N)c1C(=O)Nc1ccc(F)c(Cl)c1`, the AC50 was 4.47 µM (active).

Turning to `Cc1cccc(NC(=O)CCSc2nc(C)cc(C)n2)c1`, the AC50 is 14.1 µM (active).

On to `C[N+](C)(C)CCCCCCCCCC[N+](C)(C)C`, for which the “activity, negative = inhibition” value is -0.146% (inactive). Consider `CCn1c(SCC(=O)c2ccc3ccccc3c2)nnc1-c1cccs1`, for which the AC50 is 3.55 µM (active). For `N#Cc1c(-c2ccc3c(c2)OCO3)ccn2nc(-c3cccc(C(F)(F)F)c3)nc12`, the AC50 was 0.0562 µM (active).

On to `CC(Cc1ccccc1)C(=O)NCc1ccccn1` (stereo not drawn), for which the concentration at half-maximal activity (AC50) was 15.8 µM (active). With `CC(C)(C)NC(=O)CN(Cc1cccs1)C(=O)CCC(=O)Nc1nccs1`, the “activity, negative = inhibition” value was -15.8% (inactive).

Take `Cc1nn(C(=O)CN2C(=O)c3ccccc3C2=O)c(C)c1Br`: the “activity, negative = inhibition” value was -9.22% (inactive). As for `C[N+](C)(C)c1ncnc2c1ncn2[C@@H]1CCCCO1`, the activity, negative = inhibition was 2.33% [at 2.29 µM] (inactive). The same measure, in the same setting: the figure for `CC(=O)[C@H]1CC[C@@H]2[C@H]3CC=C4C[C@@H](O)CC[C@]4(C)[C@H]3CC[C@]12C` is -9.13% [at 25.6 µM] (inactive). Regarding `O=C(NNC(=O)c1cc(-c2ccc(Cl)c(Cl)c2)nc2ccccc12)Nc1ccccc1`, the AC50 is 3.55 µM (active). Same read-out and setting: to `CC(=O)Nc1nonc1NC(=O)c1ccc(C(C)(C)C)cc1` belongs 1 µM (active).

Consider `Nc1cc(Cl)nc(N/N=C/c2ccccc2[N+](=O)[O-])n1`, for which the AC50 is 2 µM (active). Take `CN(C)CCNC(=O)c1cc(Br)ccc1Cl`: the AC50 is 11.2 µM (active).

Turning to `Cc1cc(S(=O)(=O)NCCN(C)C)c(C)s1`, the “activity, negative = inhibition” value is -1.69% (inactive). Consider `O=C(CNC(=O)c1ccc([N+](=O)[O-])cc1)c1ccccc1`, for which the “activity, negative = inhibition” value was -9.2% (inactive). As for `O=C(N/N=C/c1ccc(F)cc1)c1ccc(Br)cc1`, the AC50 is 0.794 µM (active). Same read-out and setting: the figure for `CCNc1ncc2ncc(=O)n(CCc3ccccc3)c2n1` is 1 µM (active). On to `COc1ccc2[nH]cc(CCNc3ccnc(-c4ccccc4Cl)n3)c2c1`, for which the AC50 was 0.398 µM (active).
